Holding throughout (settings): mRNA level, 48 h; actives raise or lower the signal
Read-out in experiment [1]: adenosine kinase (ADK) gene, ADK (gene 132)
As to the kind of experiment: LTEA_HepaRG_ADK: Life Technologies and Expression Analysis (LTEA) Assay for adenosine kinase (ADK) gene using HepaRG (AID 2283471). The method, boiled down:
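Read-out is ADK transcript level measured by qRT-PCR and normalised to three housekeeping genes. Cells are human HepaRG, dosed for 48 h at up to 100 uM in 0.5% DMSO. Gain or loss of signal is fitted against DMSO controls.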

Read-out in experiment [2]: Alpha-fetoprotein (AFP) gene, AFP (gene 174)
The experiment in a line: LTEA_HepaRG_AFP: Life Technologies and Expression Analysis (LTEA) Assay for Alpha-fetoprotein (AFP) gene using HepaRG (AID 2283472). The method, boiled down:
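AFP transcript measured by TaqMan qRT-PCR with three housekeeping genes for normalization, after 48 h chemical treatment of HepaRG cells (top 100 uM, half-log steps, 0.5% DMSO). Gain or loss fitted against vehicle.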

Read-out in experiment [3]: BCL2L11 (gene 10018)
The experiment in a line: LTEA_HepaRG_BCL2L11: Life Technologies and Expression Analysis (LTEA) Assay for Bcl-2 (BCL2L11) gene using HepaRG (AID 2283473). The essentials: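 Differentiated human HepaRG cells were exposed 48 h in serum-free induction medium to eight half-log concentrations up to 100 uM in 0.5% DMSO, in duplicate. BCL2L11 mRNA was quantified by TaqMan qRT-PCR, normalized to ACTB, GAPDH and POLR2A; induction or repression fitted versus DMSO.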

Read-out in experiment [4]: Apolipoprotein A-V (APOA5) gene, APOA5 (gene 116519)
The experiment in a line: LTEA_HepaRG_APOA5: Life Technologies and Expression Analysis (LTEA) Assay for Apolipoprotein A-V (APOA5) gene using HepaRG (AID 2283474). The method, boiled down:
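Differentiated HepaRG cells in serum-free induction medium, exposed 48 h in duplicate to eight half-log concentrations topping at 100 uM (0.5% DMSO). APOA5 mRNA by Fluidigm TaqMan qRT-PCR, normalized to ACTB, GAPDH and POLR2A; bidirectional fit versus DMSO.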

Read-out in experiment [5]: Apoptosis regulator Bcl-2 (Homo sapiens) (UniProt P10415)
As to the kind of experiment: LTEA_HepaRG_BCL2: Life Technologies and Expression Analysis (LTEA) Assay for Bcl-2 gene using HepaRG (AID 2283475). The essentials: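 qRT-PCR of BCL2 transcript, normalized to three housekeeping genes (ACTB, GAPDH, POLR2A), after 48 h chemical exposure of HepaRG cells; concentrations top 100 uM with half-log dilutions, 0.5% DMSO vehicle, duplicates; changes up or down fitted relative to vehicle.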

Read-out in experiment [6]: Bcl-2 (BID) gene, BID (gene 637)
As to the kind of experiment: LTEA_HepaRG_BID: Life Technologies and Expression Analysis (LTEA) Assay for Bcl-2 (BID) gene using HepaRG (AID 2283476). The method, boiled down: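 Duplicate 48 h treatments of HepaRG cells in serum-free induction medium spanned 100 uM downward in half-log steps, 0.5% DMSO. Transcript change quantified by qRT-PCR against three housekeeping genes, fitted up or down versus DMSO.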

Read-out in experiment [7]: Caspase-3 (Homo sapiens) (UniProt P42574)
As to the kind of experiment: LTEA_HepaRG_CASP3: Life Technologies and Expression Analysis (LTEA) Assay for cysteine-aspartic acid protease (CASP3) using HepaRG (AID 2283477). The method, boiled down:
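Differentiated HepaRG cells, plated 48 h, were treated in duplicate in serum-free induction medium for 48 h with eight half-log concentrations up to 100 uM in 0.5% DMSO. CASP3 mRNA measured by qRT-PCR, normalized to ACTB, GAPDH, POLR2A.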

Read-out in experiment [8]: Cytochrome P450 (CYP24A1), CYP24A1 (gene 1591)
The experiment in a line: LTEA_HepaRG_CYP24A1: Life Technologies and Expression Analysis (LTEA) Assay for Cytochrome P450 (CYP24A1) using HepaRG (AID 2283478). The method, boiled down: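 HepaRG cells plated 48 h, then exposed in duplicate in serum-free induction medium for 48 h to 8-point half-log series from 100 uM in 0.5% DMSO. CYP24A1 mRNA by Fluidigm qRT-PCR, normalized to ACTB, GAPDH, POLR2A; bidirectional fit versus DMSO.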

Read-out in experiment [9]: Cytochrome P450 (CYP1A2), CYP1A2 (gene 1544)
The experiment in a line: LTEA_HepaRG_CYP1A2: Life Technologies and Expression Analysis (LTEA) Assay for Cytochrome P450 (CYP1A2) using HepaRG (AID 2283479). The essentials:
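Differentiated human HepaRG cells in serum-free induction medium exposed 48 hours in duplicate to 8 half-log concentrations from 100 uM, 0.5% DMSO. CYP1A2 mRNA quantified by qRT-PCR, normalized to ACTB, GAPDH and POLR2A; bidirectional fitting versus DMSO.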

Read-out in experiment [10]: cysteine-aspartic acid protease (CASP8), CASP8 (gene 841)
As to the kind of experiment: LTEA_HepaRG_CASP8: Life Technologies and Expression Analysis (LTEA) Assay for cysteine-aspartic acid protease (CASP8) using HepaRG (AID 2283480). The essentials:
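qRT-PCR readout of CASP8 mRNA, normalized to three housekeeping genes, after 48 h chemical exposure of HepaRG cells; 8-point half-log series, top 100 uM, 0.5% DMSO vehicle. Bidirectional curve fitting against DMSO baseline.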

Read-out in experiment [11]: Cytochrome P450 (CYP2B6), CYP2B6 (gene 1555)
The experiment in a line: LTEA_HepaRG_CYP2B6: Life Technologies and Expression Analysis (LTEA) Assay for Cytochrome P450 (CYP2B6) using HepaRG (AID 2283481). The essentials:
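Differentiated human HepaRG cells in serum-free induction medium, dosed in duplicate for 48 h over 8 half-log concentrations topping at 100 uM (0.5% DMSO). CYP2B6 mRNA measured by TaqMan qRT-PCR, normalized to ACTB, GAPDH, POLR2A; bidirectional fit versus DMSO.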

Read-out in experiment [12]: Cytochrome P450 2C19 (Homo sapiens) (UniProt P33261)
As to the kind of experiment: LTEA_HepaRG_CYP2C19: Life Technologies and Expression Analysis (LTEA) Assay for CYP2C19 using HepaRG (AID 2283482). The method, boiled down: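 Differentiated HepaRG cells in serum-free induction medium exposed 48 h in duplicate, 8 concentrations from 100 uM by half-log steps in 0.5% DMSO. CYP2C19 mRNA measured by TaqMan qRT-PCR, normalized to ACTB, GAPDH, POLR2A. Bidirectional fit versus DMSO.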

Read-out in experiment [13]: CYP2C8 (gene 1558)
As to the kind of experiment: LTEA_HepaRG_CYP2C8: Life Technologies and Expression Analysis (LTEA) Assay for CYP2C8 using HepaRG (AID 2283483). The method, boiled down:
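HepaRG (human liver line), 48 h chemical exposure, 8-pt half-log series from 100 uM, 0.5% DMSO vehicle. Readout: CYP2C8 transcript by qRT-PCR, housekeeping-normalized. Bidirectional fit vs DMSO baseline.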

Read-out in experiment [14]: CYP2C9 (gene 1559)
As to the kind of experiment: LTEA_HepaRG_CYP2C9: Life Technologies and Expression Analysis (LTEA) Assay for CYP2C9 using HepaRG (AID 2283484). The method, boiled down:
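HepaRG, 48 h dosing, 8-pt half-log series, top 100 uM, 0.5% DMSO vehicle. Read-out: CYP2C9 transcript by TaqMan qRT-PCR, housekeeping-normalized (ACTB/GAPDH/POLR2A). Gain or loss fitted vs DMSO baseline.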

Read-out in experiment [15]: CYP2E1 (gene 1571)
As to the kind of experiment: LTEA_HepaRG_CYP2E1: Life Technologies and Expression Analysis (LTEA) Assay for CYP2E1 using HepaRG (AID 2283485). The method, boiled down: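 CYP2E1 transcript measured by Fluidigm qRT-PCR against three housekeeping genes in human HepaRG cells treated 48 h (top 100 uM, half-log steps, 0.5% DMSO vehicle). Gain or loss fitted relative to DMSO baseline.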

Read-out in experiment [16]: Cytochrome P450 3A4 (Homo sapiens) (UniProt P08684)
The experiment in a line: LTEA_HepaRG_CYP3A4: Life Technologies and Expression Analysis (LTEA) Assay for CYP3A4 using HepaRG (AID 2283487). The essentials: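 HepaRG, 48 h exposure, 8-pt CRC from 100 uM (half-log), 0.5% DMSO, duplicates; serum-free induction medium. Readout: CYP3A4 mRNA, qRT-PCR, ACTB/GAPDH/POLR2A normalization. Bidirectional fit vs DMSO.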

Read-out in experiment [17]: DNA damage-inducible transcript 3 (DDIT3), DDIT3 (gene 1649)
The experiment in a line: LTEA_HepaRG_DDIT3: Life Technologies and Expression Analysis (LTEA) Assay for DNA damage-inducible transcript 3 (DDIT3) using HepaRG (AID 2283488). The method, boiled down:
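DDIT3 transcript was quantified by qRT-PCR with ACTB/GAPDH/POLR2A normalization after 48 h chemical treatment of differentiated HepaRG cells in 0.5% DMSO. Dosing was eight-point, half-log, top 100 uM, duplicate wells. Curves fitted bidirectionally versus DMSO.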

Read-out in experiment [18]: Early growth response protein 1 (EGR1) transcription factor, EGR1 (gene 1958)
The experiment in a line: LTEA_HepaRG_EGR1: Life Technologies and Expression Analysis (LTEA) Assay for Early growth response protein 1 (EGR1) transcription factor using HepaRG (AID 2283490). The essentials:
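HepaRG, 48 h exposure, 8-pt half-log series from 100 uM, 0.5% DMSO vehicle; EGR1 transcript by TaqMan qRT-PCR (Fluidigm array), housekeeping-normalized; bidirectional fit relative to DMSO baseline.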

Read-out in experiment [19]: CYP4A11 (gene 1579)
The experiment in a line: LTEA_HepaRG_CYP4A11: Life Technologies and Expression Analysis (LTEA) Assay for CYP4A11 using HepaRG (AID 2283486). The method, boiled down:
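Differentiated HepaRG cells, 48 h after plating, exposed in duplicate for 48 h to 8 half-log concentrations up to 100 uM in 0.5% DMSO in serum-free induction medium. CYP4A11 mRNA measured by TaqMan qRT-PCR, normalized to ACTB, GAPDH and POLR2A.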

Read-out in experiment [20]: Pro-epidermal growth factor (Homo sapiens) (UniProt P01133)
The experiment in a line: LTEA_HepaRG_EGF: Life Technologies and Expression Analysis (LTEA) Assay for Epidermal growth factor (EGF) using HepaRG (AID 2283489). The essentials:
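HepaRG cells (~100,000/well, 48 h pre-culture) exposed in duplicate for 48 h in serum-free induction medium to 8 half-log concentrations up to 100 uM in 0.5% DMSO. EGF mRNA by qRT-PCR, normalized to ACTB/GAPDH/POLR2A; bidirectional fit versus DMSO.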

Active and inactive are the calls of the source. Rule for the calls: active = hit-call score of the fitted dose curve at least 0.9, where 1 is the maximum; inactive = score below 0.9.

Chain of Caspase-3 (Homo sapiens) (P42574 whole entry, looked up): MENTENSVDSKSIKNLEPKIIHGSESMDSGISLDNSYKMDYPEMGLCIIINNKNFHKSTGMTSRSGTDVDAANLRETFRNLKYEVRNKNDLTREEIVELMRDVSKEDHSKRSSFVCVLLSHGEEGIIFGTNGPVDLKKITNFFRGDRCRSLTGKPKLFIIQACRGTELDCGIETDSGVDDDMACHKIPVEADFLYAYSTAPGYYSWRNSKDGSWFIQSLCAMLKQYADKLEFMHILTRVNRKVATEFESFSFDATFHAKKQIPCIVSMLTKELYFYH
Chain of Cytochrome P450 3A4 (Homo sapiens) (P08684 whole entry, looked up): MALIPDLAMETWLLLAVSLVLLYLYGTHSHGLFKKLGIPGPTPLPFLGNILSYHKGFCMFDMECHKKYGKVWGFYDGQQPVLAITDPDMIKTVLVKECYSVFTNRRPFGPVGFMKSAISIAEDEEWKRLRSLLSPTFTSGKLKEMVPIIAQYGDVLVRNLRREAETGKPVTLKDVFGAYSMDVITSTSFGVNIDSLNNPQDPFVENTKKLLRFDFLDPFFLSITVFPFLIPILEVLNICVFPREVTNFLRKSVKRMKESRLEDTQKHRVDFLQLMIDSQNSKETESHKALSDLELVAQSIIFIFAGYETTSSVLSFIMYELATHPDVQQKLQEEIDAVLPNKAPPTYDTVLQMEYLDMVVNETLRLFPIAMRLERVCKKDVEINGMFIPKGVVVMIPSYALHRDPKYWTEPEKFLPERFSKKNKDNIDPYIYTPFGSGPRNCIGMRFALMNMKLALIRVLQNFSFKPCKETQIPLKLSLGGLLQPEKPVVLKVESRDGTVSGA
Chain of Cytochrome P450 2C19 (Homo sapiens) (P33261 whole entry, looked up): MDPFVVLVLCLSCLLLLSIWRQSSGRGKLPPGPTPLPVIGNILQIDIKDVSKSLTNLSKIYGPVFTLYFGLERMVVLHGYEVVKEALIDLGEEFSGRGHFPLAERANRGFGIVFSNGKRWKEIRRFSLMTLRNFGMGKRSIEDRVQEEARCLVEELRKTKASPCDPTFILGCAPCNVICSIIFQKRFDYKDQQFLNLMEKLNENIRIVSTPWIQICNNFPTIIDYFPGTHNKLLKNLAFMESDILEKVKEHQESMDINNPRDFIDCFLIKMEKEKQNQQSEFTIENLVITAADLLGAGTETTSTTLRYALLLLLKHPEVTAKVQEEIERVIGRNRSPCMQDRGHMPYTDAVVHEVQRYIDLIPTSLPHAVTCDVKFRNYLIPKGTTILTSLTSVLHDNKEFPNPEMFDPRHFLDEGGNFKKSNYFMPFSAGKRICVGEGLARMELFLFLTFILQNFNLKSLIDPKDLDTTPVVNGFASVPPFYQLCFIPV
Chain of Apoptosis regulator Bcl-2 (Homo sapiens) (P10415 whole entry, looked up): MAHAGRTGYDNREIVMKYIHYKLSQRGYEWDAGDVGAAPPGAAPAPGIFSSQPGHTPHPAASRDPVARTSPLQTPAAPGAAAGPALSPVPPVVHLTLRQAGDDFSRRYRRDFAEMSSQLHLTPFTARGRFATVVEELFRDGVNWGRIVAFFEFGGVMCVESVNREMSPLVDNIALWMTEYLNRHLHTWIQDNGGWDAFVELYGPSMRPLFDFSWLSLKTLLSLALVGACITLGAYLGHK

In general, AC50 refers to the concentration giving half of the maximal activity seen. With `CC(C)(C)c1cccc(C(C)(C)C)c1O`, the outcome in experiment [1], in experiment [2], in experiment [3], in [4], in experiment [5] and in [6] was inactive. The compound was classed as inactive in [7], in [8], in [9], in experiment [10], in [11] and in [12]. The outcome in experiment [13], in [14], in [15], in experiment [16] and in [18] was inactive. For the same compound, in experiment [17], the AC50 was 12.2 µM (active).
As for `CC(C)(C)c1cc(C(C)(C)C)c(O)c(C(C)(C)C)c1`, the result in experiment [1], in [3], in experiment [4], in [5], in [6] and in experiment [7] was inactive. The result in experiment [8], in [10], in experiment [12], in [13], in experiment [14] and in [19] was inactive. The outcome in experiment [17], in experiment [20] and in [18] was inactive. For the same compound, the AC50 in experiment [2] was 39.8 µM (active); in [9], 5.21 µM (active); in [11] it was 8.66 µM (active); in [15], 17 µM (active); in experiment [16], 8.55 µM (active).
For `CCCOC(=O)c1ccc(O)cc1`, the outcome in [1], in [2], in experiment [3], in [4], in [5] and in experiment [6] was inactive. Besides, the compound was classed as inactive in [7], in experiment [8], in [9], in [10], in [11] and in [13]. Moreover, the outcome in experiment [14], in [15], in experiment [19], in [17], in [20] and in experiment [18] was inactive.
Turning to `NC(=O)N1C(=O)C(C(=O)c2cc(Cl)cs2)c2cc(F)c(Cl)cc21` (stereo not given), the AC50 in experiment [1] is 17.5 µM (active); in experiment [4], 35.1 µM (active); in experiment [5], 50 µM (active); in [7] it was 19.1 µM (active); in experiment [9], 4.16 µM (active); in experiment [10], 19.2 µM (active). Besides, the AC50 in experiment [11] was 16.3 µM (active); in experiment [12], 22.4 µM (active); in experiment [13], 50 µM (active); in [14], 22.4 µM (active); in experiment [15], 13.2 µM (active); in experiment [16], 24.6 µM (active). Also, the half-maximal activity concentration (AC50) was 22.9 µM (active) in [17], 50 µM (active) in [20] and 79.3 µM (active) in [18]. Moreover, the result in [2], in [3], in [6] and in experiment [8] was inactive.
